Hits are enriched below; roughly 7.5% of the tested compounds scored in any of these assays.
FLuc counter: counter-screen for miR-21 project: firefly luciferase inhibitors or activators | Potency, µM (highest dose often 57.5 µM), inactives show at the highest dose activity change, negative = inhibition, hits mostly inhibitors | P08659 | hit rate 6.9% among 360,000 | AID 588342 | purified FLuc, Km substrates, luminescence inhibition;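 also: plate controls were vehicle for no effect and reference inhibitor for full effect; nearly all actives have a fitted effect of over 55% in size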
Target sequence (P08659 whole entry, looked up): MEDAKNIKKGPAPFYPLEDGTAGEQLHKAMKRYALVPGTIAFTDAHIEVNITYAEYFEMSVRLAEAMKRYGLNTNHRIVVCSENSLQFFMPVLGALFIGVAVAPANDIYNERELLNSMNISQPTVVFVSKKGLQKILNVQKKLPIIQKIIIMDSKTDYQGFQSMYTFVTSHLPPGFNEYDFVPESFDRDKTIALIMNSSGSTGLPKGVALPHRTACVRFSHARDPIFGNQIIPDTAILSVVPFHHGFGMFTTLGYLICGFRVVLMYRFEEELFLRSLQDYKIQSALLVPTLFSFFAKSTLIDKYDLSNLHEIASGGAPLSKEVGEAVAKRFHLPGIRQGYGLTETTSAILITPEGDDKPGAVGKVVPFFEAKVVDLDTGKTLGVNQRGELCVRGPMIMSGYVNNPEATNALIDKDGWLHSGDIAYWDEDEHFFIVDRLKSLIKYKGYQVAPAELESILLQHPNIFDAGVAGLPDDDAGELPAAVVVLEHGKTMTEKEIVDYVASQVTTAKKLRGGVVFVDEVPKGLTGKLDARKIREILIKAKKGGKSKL
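Purified P. pyralis luciferase (10nM final) with 10uM D-luciferin and 10uM ATP (Km levels) in 50mM Tris acetate pH 7.5, 10mM Mg acetate, 0.01% Tween-20, 0.05% BSA; qHTS 6-point titration, ~60 µM downward; luminescence read.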
Luc counter: blocks Kinase-Glo luciferase, a counter-screen artifact; Potency, µM (top dose mostly 38.3 µM), for inactives: at the highest dose activity change, negative = inhibition, actives largely listed as inhibitors; Q27757; hit rate 0.28% among 200,000; Kinase-Glo luciferase, ATP luminescence, 8 min; also: % is scaled to controls: 0 for no effect and ±100 for the full control effect; nearly all actives have a fitted effect of over 60% in size
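Compounds were added to a substrate mix at pH 7.2 (50 mM imidazole, 10 uM ATP, within the enzyme's linear range), followed by Kinase-Glo detection reagent; luminescence was measured after 8 minutes at ambient temperature.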
ELG1 genotox: induces genotoxicity in HEK293T cells with luciferase-tagged ELG1. HEK293T ELG1-luciferase reporter, luminescence, 16 h. Potency, µM (doses to about 46 µM), inactives show at the highest dose activity change, positive = activation, most hits filed as activators. hit rate 1.3% among 330,000. AID 504466; also: % of control where 0% means no effect; nearly all actives have a fitted effect of over 60% in size
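16 hr compound incubation (37 °C, 5% CO2) of HEK293T cells carrying luciferase-tagged ELG1; luciferase then measured by ONE-Glo luminescence after 30 min at RT.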
NPC1 prom act: NPC1 promoter activation. hit rate 2.4% among 320,000. Potency, µM (highest dose often 9.22 µM), for inactives: top-dose activation, most hits filed as activators. Huh7 NPC1 promoter luciferase reporter, 24 h; also: % of control where 0% means no effect; nearly all actives have a fitted effect of over 60% in size
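Luminescence from an NPC1 promoter-driven luciferase reporter in stably transfected Huh7 cells was measured after 24 h compound treatment at 37 °C, followed by 10 min ambient incubation with luciferase detection reagent.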
Rab9 promoter act: activates the Rab9 promoter. Huh7 Rab9 promoter-luciferase reporter, luminescence, 24 h. Potency, µM (top dose mostly 9.22 µM), for the others: at the highest dose activation, negative = inhibition, most hits filed as activators. hit rate 2.8% among 320,000; also: % of control where 0% means no effect; nearly all actives have a fitted effect of over 60% in size
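Luminescence from Amplite-detected luciferase (10 minutes, ambient) reports Rab9 promoter activation. Before that, stable Rab9-luciferase Huh7 cells (1500/well, reduced-serum OP-MEM I plus 10% FBS) were exposed to compound for 24 hours at 37C.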
SMN2 splice up: enhancers of SMN2 splice variant expression | HEK293 SMN2-luciferase splicing reporter, luminescence, 30-36 h | hit rate 2.8% among 210,000 | Potency, µM (top dose mostly 46.1 µM), for the others: at the highest dose activity change, positive = activation, hits mostly activators | AID 1458; also: % of control where 0% means no effect; nearly all actives have a fitted effect of over 55% in size
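HEK293 cells carry an SMN2 minigene-luciferase reporter in which exon 7 inclusion puts luciferase in frame. Cells were seeded at 2000 cells/well, attached for 10-12 hours, then exposed to compounds for 30-36 hours at 37C before ONE-Glo luminescence.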
An asterisk follows results filed as active; u = inconclusive; x = no result shown; [ ] = another dose, or the depositor's remark. Calls follow the shape of the dose curve; as a rule, active = well fitted curve in the direction sought with a large enough effect; inconclusive = small, poorly fitted or top-dose-only effect, or another doubt; inactive = no such curve, though single readings can be large; an effect the other way counts as inactive or inconclusive. Potency is read from the fitted curve at half-maximal effect.

SMILES	FLuc counter	Luc counter	ELG1 genotox	NPC1 prom act	Rab9 promoter act	SMN2 splice up
CCc1ccc(/C=C2\SC(=S)N(CCC(=O)N3CCN(C)CC3)C2=O)cc1	2.7µM*	-2%	-1%	-6%	-6%	-40%
COc1ccc(/C=C/C(=O)NCCOc2ccc(C)cc2)cc1	u	-2%	1%	-1%	1%	13%
CCCOc1ccc2cc(-c3ccccn3)c(=O)oc2c1	0.24µM*	13µM*	u	u	0.45µM*	0.79µM*
O=C(Nc1cc(-c2nc3cc(Cl)ccc3o2)ccc1Cl)c1cccs1	3%	x	x	x	x	21%
COc1ccccc1-c1nnc(Nc2nc3c(OC)cccc3s2)o1	2.7µM*	-8%	14%	-5%	3%	-13%
C=C(C)C1CC=C(C)/C(=N/NC(=O)c2ccoc2C)C1 (stereo not given)	u	-2%	7%	-1%	-2%	-15%
O=C(NCc1cccnc1)/C(=C\c1ccc(-c2ccc(Cl)c(Cl)c2)o1)S(=O)(=O)c1ccccc1	0%	5%	-20%	-6%	-6%	-88%
COc1cccc(-c2ccc3c(N)c(C(=O)NC4CC4)sc3n2)c1	3µM*	x	u	2µM*	u	x
Cc1ccc(NC(=O)CNC(=O)Cc2cccc3ccccc23)c(O)c1	1%	x	1%	0%	-2%	x
COc1cccc(-c2cc(C(=O)NCc3ccco3)c3ccccc3n2)c1	21µM*	x	-11%	9%	1%	x
Cc1csc(NC(=O)c2ccc3ccccc3n2)n1	1.1µM*	x	u	0.5µM*	1.1µM*	x
Cc1cc(C)c2oc(-c3cccc(NC(=O)COc4ccc([N+](=O)[O-])cc4)c3)nc2c1	1%	x	x	x	x	-11%
CC(C)CCOc1ccc(C(=O)NNC(=O)CNC(=O)c2ccccc2F)cc1	x	x	-1%	x	x	x
COc1ccc(NC(=O)Nc2ccc3c(c2)CCC3)cc1	-13%	x	21µM*	u	u	x
CCOc1cc(N2CCOCC2)c(OCC)cc1NC(=O)COc1ccc2ccc(=O)oc2c1	1%	-2%	5%	0%	-1%	-3%
O=C(Nc1ccccc1F)c1ccc(CSc2ccccc2)o1	17µM*	-1%	u	15%	17%	19%
COc1ccc(CCNC(=O)c2cc(-c3ccc(C)c(C)c3)nc3ccccc23)cc1OC	2.7µM*	x	x	x	x	x
FC(F)(F)c1ccc(NCc2ccccn2)nc1	17µM*	x	u	u	u	x
O=C(Nc1cccc(F)c1)Nc1ccc2c(c1)OCO2	7.6µM*	x	u	2.2µM*	2.8µM*	x
O=C(Nc1nc(-c2ccccn2)cs1)c1ncc(Cl)c(Cl)c1Cl	u	-3%	-10%	-5%	-2%	-10%
COC(=O)c1c(NC(=O)c2ccc([N+](=O)[O-])o2)sc2c1CCN(C(C)C)C2	-1%	x	6%	-22%	-2%	x
O=C(/C=C/c1cn(-c2ccccc2)nc1-c1ccccc1)Nc1ccc(C(=O)O)cc1	0.85µM*	x	4%	24%	u	x
COc1ccc(C2=C(C)C(=O)N(Cc3ccc(C(=O)NCc4cccc(C)c4)cc3)S2(=O)=O)cc1	-6%	x	x	x	x	x
Cc1cc(C(=O)CN2C(=O)c3ccccc3S2(=O)=O)c(C)n1-c1ccccc1	2.1µM*	-1%	-27%	-13%	-11%	-16%
COc1ccc(NC(=O)[C@H]2O[C@@H]3OC(C)(C)O[C@@H]3[C@H]3OC(C)(C)O[C@H]32)c(OC)c1	-1%	x	x	x	x	3%
SMILES	FLuc counter	Luc counter	ELG1 genotox	NPC1 prom act	Rab9 promoter act	SMN2 splice up
O=C(Nc1ccccc1)O[C@@H]1C[C@H]2CCC(=O)N3CC[C@@H](C1)[C@@H]23	21µM*	x	u	u	u	x
Cc1ccc(NC(=O)c2c(Cl)n(C)c3ccccc23)cc1	3.4µM*	-1%	11%	u	23%	u
CN(C)S(=O)(=O)c1ccc(C(=O)Nc2ccc3c(c2)CCC3)cc1	19µM*	x	7%	u	u	x
COC(=O)c1ccc(N=Nc2ccccc2)cc1	5.4µM*	-5%	2%	14%	u	20%
O=[N+]([O-])c1cccc(-c2nc(NCc3ccccc3)c3ccccc3n2)c1	0%	1%	2%	-3%	14%	-16%
COc1ccc(NC(=O)/C(C#N)=C\c2ccc(-c3cccc(C(=O)O)c3C)o2)cc1	8.5µM*	x	-2%	7%	22%	x
CCc1ccc2[nH]c(C(=O)Nc3ccc4c(c3)OCO4)cc2c1	2.7µM*	x	14%	u	26%	x
COc1ccccc1NC(=O)c1ccccc1NC(=O)c1cc(Cl)ccc1NC(=O)c1ccco1	9%	0%	1%	-1%	3%	10%
CCOC(=O)C1CCCN(C(=O)CN2C(=O)c3ccccc3C2=O)C1 (stereo not given)	0%	-8%	-6%	-1%	18%	18%
COc1ccccc1CNC(=O)[C@H](C)NC(=O)C1CCN(C(=O)[C@@H](N)C(C)C)CC1	2%	x	-1%	-2%	-2%	x
Nc1ccccc1SCC(=O)Nc1ccc2c(c1)OCCO2	19µM*	x	u	2.2µM*	3.2µM*	x
O=C(Cn1cnc2sc(-c3ccccc3)cc2c1=O)N1CCOCC1	-11%	-1%	3%	6%	-2%	24%
Cc1[nH]c2ccccc2c1C(=O)COC(=O)c1c(-c2c(F)cccc2Cl)noc1C	-2%	-2%	-4%	-3%	-3%	3%
CC(C)C(=O)N1CCN(c2ccc(NC(=O)c3ccc4c(c3)OCCO4)cc2Cl)CC1	4.3µM*	-3%	-34%	6%	-2%	-41%
CCc1nnc(NC(=O)c2nc(SCc3ccc(F)cc3)ncc2Cl)s1	12µM*	x	x	x	x	2%
CN(C)c1ccc(C(=O)OCC(=O)NCC2CCCO2)cc1 (stereo not given)	0%	1%	1%	0%	0%	-1%
Nc1ccc(C(=O)N/N=C/c2ccccc2)cc1	11µM*	-11%	u	u	3.2µM*	u
CCC(=O)Nc1nnc(SCC(=O)Nc2ccc3c(c2)OCCO3)s1	-18%	x	3%	-1%	x	x
c1ccc(C2=Nn3c(nnc3-c3n[nH]c4c3CCC4)SC2)cc1	-1%	-7%	23µM*	-7%	3%	u
CSc1ncc(C(=O)Nc2cccc(Cl)c2C)c(-c2ccccc2)n1	-1%	x	x	x	x	x
O=C(Oc1ccccc1-c1csnn1)c1cccs1	0%	-1%	-1%	-1%	1%	0%
CCN1CCN(c2ccc(NC(=O)COc3ccc([N+](=O)[O-])cc3)cc2)CC1	1%	x	-3%	2%	4%	x
Cc1sc(N2CCN(S(=O)(=O)c3ccc4c(c3)NC(=O)CO4)CC2)nc1-c1ccccc1	2%	x	0%	-6%	-12%	x
CCCCCn1c(=N)c(S(=O)(=O)c2ccccc2)cc2c(=O)n3ccccc3nc21	3%	x	x	x	x	-10%
